{"source": "PubChem BioAssay (Tox21)", "note": "Values without a mark were called inactive. Calls of active or inactive are those of the source. The call rests on the fitted dose curve; in most records, active means well fitted curve in the direction sought with a large enough effect in the repeat runs; inconclusive means weak or mixed curves; inactive means flat fitted curve, though single readings scatter. On the % scale 0 is the no-effect control and ±100 the full control effect."}
{"assay": "qHTS assay to test for compound auto fluorescence at 535 nm (green) in HEK293 cells (AID 720680)", "details": "green autofluorescence 485/535 nm; series mostly up to 91.3 µM", "text": "U.S. Tox21 Program National Center for Advancing Translational Sciences [NCATS] NIH Chemical Genomics Center [NCGC] U.S. Environmental Protection Agency [EPA] National Institutes of Environmental Health Sciences [NIEHS] National Toxicology Program [NTP] U.S. Food and Drug Administration [FDA] Tox21 Assay Overview: Compound auto fluorescence often interferes with screening of the compound library against various biological targets and signaling pathways. Some of these compounds may have fluorophoric properties. Such properties may interfere with the assay outputs resulting in false positives and/or negatives. To decrease such complications and ensure the compound activities are relevant in terms of biological response, the Tox21 10K compound library was screened for auto fluorescence. From the fluorophores used as reporter signals in our screening assays, the auto fluorescence equivalencies of compounds against three fluorophores have been evaluated: Triamterene, Fluorescein and Rose Bengal sodium for blue, green and red fluorescence, respectively. The fluorescence intensities were measured using Excitation/Emission wavelengths at 405/460nm, 485/535nm and 540/590nm for blue, green and red labels, respectively. This assay includes the green fluorescence data.\nTox21 Assay Protocol Summary: 2,000 HEK293 cells in 5 uL of culture medium containing 10% dialyzed FBS per well were dispensed into black wall/clear bottom 1536-well plates using a Multidrop Combi Dispenser (Thermo Scientific). The assay plates were incubated for 4-5 hr at 37C to allow cell attachment to the well bottom, followed by the transfer of 23 nL compound or DMSO vehicle by a pintool work station (Kalypsys, San Diego, CA). After the assay plates were incubated overnight at 37C and 5% CO2, fluorescence intensities in the assay plates were measured by an Envision (PerkinElmer, Shelton, CT) plate reader using three labels for measuring blue, green and red fluorescence at […] 460, 535 and 590nm respectively."}
{"molecule": "O=C(OOC(=O)c1ccccc1)c1ccccc1", "outcome": "inactive"}
{"molecule": "O=C(O)COc1ccc2ccccc2c1", "outcome": "inactive"}
{"molecule": "N=C(N)N", "outcome": "inactive"}
{"molecule": "CC12CCCC=C1C(=O)OC2=O", "note": "(stereo not given)", "outcome": "inactive"}
{"molecule": "C=CCCCCCCCCOC(C)=O", "outcome": "inactive"}
{"molecule": "C=CC(=O)CC", "outcome": "inactive"}
{"molecule": "CCCCCCCCCCCC(C)=O", "outcome": "inactive"}
{"molecule": "O=c1c(O)c(O)c1=O", "outcome": "inactive"}
{"molecule": "CC1(C)C(=O)C(C)(C)C1=O", "outcome": "inactive"}
{"molecule": "CN(C)CCc1c[nH]c2ccc(CS(=O)(=O)N3CCCC3)cc12", "outcome": "inactive"}
{"molecule": "Cc1ccc2cccnc2c1", "outcome": "inactive"}
{"molecule": "CC(C)=CCC/C(C)=C\\C#N", "outcome": "inactive"}
{"molecule": "C=CC(=O)OCC[N+](C)(C)C", "outcome": "inactive"}
{"molecule": "c1cc2ccc3ccc4ccc5cccc6c(c1)c2c3c4c56", "fluorescence, % of fluorescein": "-0.0268% [at 3.72 µM]"}
{"molecule": "CC(=O)c1ccc2ccc3ccccc3c2c1", "outcome": "inactive"}
{"molecule": "Cc1ccc(O)c(C(=O)c2ccccc2)c1", "outcome": "inactive"}
{"molecule": "CCNC(=O)C(C)OC(=O)Nc1ccccc1", "note": "(stereo not given)", "outcome": "inactive"}
{"molecule": "O=C(O)CCCCCCCCCC(=O)O", "outcome": "inactive"}
{"molecule": "CCCCc1ccc(Cl)cc1", "outcome": "inactive"}
{"molecule": "CCCC[O][Al]([O]CCCC)[O]CCCC", "outcome": "inactive"}
{"molecule": "C/C=C(\\C)C=O", "outcome": "inactive"}
{"molecule": "CCO/C=C1\\N=C(c2ccccc2)OC1=O", "outcome": "inactive"}
{"molecule": "CCCCS", "outcome": "inactive"}
{"molecule": "CC(=O)SCC(CC(=O)c1ccc(C)cc1)C(=O)O", "note": "(stereo not given)", "outcome": "inactive"}
{"molecule": "O=P(O)(O)C(O)(Cc1cccnc1)P(=O)(O)O", "outcome": "inactive"}
{"molecule": "N[C@H]1C(O)O[C@H](CO)[C@@H](O)[C@@H]1O", "note": "(stereo not given in full)", "outcome": "inactive"}
{"molecule": "C=C(C)C(=O)OCCOC1CC2CC1C1C=CCC21", "note": "(stereo not given)", "outcome": "inactive"}
{"molecule": "CCOC(=O)c1ccc(N(C)C)cc1", "outcome": "inactive"}
{"molecule": "CCCC(C)C(O)CC", "note": "(stereo not given)", "outcome": "inactive"}
{"molecule": "CCCCCCCCCCCCCCCCN(C)C", "fluorescence, % of fluorescein": "0.0696% [at 3.72 µM]"}
{"molecule": "O=C1c2ccccc2C(=O)N1CO", "outcome": "inactive"}
{"molecule": "C=CCN(CC=C)CC=C", "outcome": "inactive"}
{"molecule": "COc1cc(NS(=O)(=O)c2ccc(N)cc2)ncn1", "fluorescence, % of fluorescein": "0.0387% [at 18.6 µM]"}
{"molecule": "CCCCCCCC(=O)N(C)C", "outcome": "inactive"}
{"molecule": "COc1cc2nc(N3CCN(C(=O)C4CCCO4)CC3)nc(N)c2cc1OC", "note": "(stereo not given)", "outcome": "inactive"}
{"molecule": "N#CC1(N)CCCCC1", "outcome": "inactive"}
{"molecule": "CCCCN=C(N)N=C(N)N", "outcome": "inactive"}
{"molecule": "O=S(=O)(O)CC(O)CCl", "note": "(stereo not given)", "outcome": "inactive"}
{"molecule": "Cc1cc(C)c(N)c(Cl)c1", "outcome": "inactive"}
{"molecule": "COC(=O)C(c1ccccc1Cl)N1CCc2sccc2C1", "note": "(stereo not given)", "outcome": "inactive"}
